Test results: PubChem BioAssay (EPA / NIEHS)
Results filed as inconclusive are left out. Calls of active or inactive are those of the source. The calls were made as follows: active = hit-call score of the fitted dose curve at least 0.9, where 1 is the maximum; inconclusive = response in the unintended direction; inactive = score below 0.9.

Tests used:
[1] = target: rat Histamine Receptor (H3), Hrh3 (gene 85268) (UniProt Q9QYN8); experiment: NVS_GPCR_rH3: NovaScreen (NVS) G Protein-Coupled Receptor Assay for rat Histamine Receptor (H3) (AID 2283303)
Description: NVS_GPCR_rH3 is a biochemical, single-readout assay that uses extracted gene-proteins from Rat forebrain membranes in a tissue-based cell-free assay. Measurements were taken 1 hour after chemical dosing in a 48-well plate.NVS_GPCR_rH3 is one of one assay component(s) measured or calculated from the NVS_GPCR_rH3 assay. It is designed to make measurements of radioligand binding, a form of binding reporter, as detected with scintillation counting signals by Filter-based radiodetection technology.Data from the assay component NVS_GPCR_rH3 was analyzed into 1 assay endpoint. This assay endpoint, NVS_GPCR_rH3, was analyzed in the positive analysis fitting direction relative to DMSO as the negative control and baseline of activity. […] Furthermore, this assay endpoint can be referred to as a primary readout, because the performed assay has only produced 1 assay endpoint. […]
Binding assays used specific radioligands (tritiated, iodinated) with non-radioactive competitive displacement ligands in agonist or antagonist protocols (as indicated) and various reference compounds and inhibitors to titrate specific binding to receptors and transporters. Most enzyme assays (CYPs, kinases, phosphatases, proteases, HDACs) used recombinant protein and specific substrates (fluorescence mostly, some colorimetric and radioactive) and inhibitors, followed by a biochemical separation of substrate and product. […]

[2] = target: Metabotropic glutamate receptor 1 (Rattus norvegicus) (UniProt P23385); experiment: NVS_GPCR_rmMGluR1: NovaScreen (NVS) G Protein-Coupled Receptor Assay for rat Glutamate Metabotropic Receptor 1 (MGluR1) (AID 2283305)
How it was run: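 Rat cerebellum membrane preparation, radioligand displacement binding read by filter-based scintillation counting 1 hour after dosing. Initial duplicate single-point screen at 25 uM, then concentration-response up to 50 uM; loss of signal versus DMSO baseline scored.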

rat Histamine Receptor (H3), Hrh3 (gene 85268), sequence (Q9QYN8 whole entry, looked up): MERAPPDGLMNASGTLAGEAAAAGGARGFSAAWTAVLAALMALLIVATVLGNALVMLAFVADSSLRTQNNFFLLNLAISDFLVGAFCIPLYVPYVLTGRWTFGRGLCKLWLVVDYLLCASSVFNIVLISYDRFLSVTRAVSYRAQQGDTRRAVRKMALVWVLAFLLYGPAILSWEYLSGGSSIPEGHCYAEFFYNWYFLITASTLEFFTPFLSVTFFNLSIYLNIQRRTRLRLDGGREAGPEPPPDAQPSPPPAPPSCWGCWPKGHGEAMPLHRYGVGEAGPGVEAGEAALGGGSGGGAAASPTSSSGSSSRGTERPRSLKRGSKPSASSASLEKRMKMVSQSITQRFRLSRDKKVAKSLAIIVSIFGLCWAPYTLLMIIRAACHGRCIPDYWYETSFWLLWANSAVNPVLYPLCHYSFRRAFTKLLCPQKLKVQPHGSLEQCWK
Metabotropic glutamate receptor 1 (Rattus norvegicus), sequence (P23385 whole entry, looked up): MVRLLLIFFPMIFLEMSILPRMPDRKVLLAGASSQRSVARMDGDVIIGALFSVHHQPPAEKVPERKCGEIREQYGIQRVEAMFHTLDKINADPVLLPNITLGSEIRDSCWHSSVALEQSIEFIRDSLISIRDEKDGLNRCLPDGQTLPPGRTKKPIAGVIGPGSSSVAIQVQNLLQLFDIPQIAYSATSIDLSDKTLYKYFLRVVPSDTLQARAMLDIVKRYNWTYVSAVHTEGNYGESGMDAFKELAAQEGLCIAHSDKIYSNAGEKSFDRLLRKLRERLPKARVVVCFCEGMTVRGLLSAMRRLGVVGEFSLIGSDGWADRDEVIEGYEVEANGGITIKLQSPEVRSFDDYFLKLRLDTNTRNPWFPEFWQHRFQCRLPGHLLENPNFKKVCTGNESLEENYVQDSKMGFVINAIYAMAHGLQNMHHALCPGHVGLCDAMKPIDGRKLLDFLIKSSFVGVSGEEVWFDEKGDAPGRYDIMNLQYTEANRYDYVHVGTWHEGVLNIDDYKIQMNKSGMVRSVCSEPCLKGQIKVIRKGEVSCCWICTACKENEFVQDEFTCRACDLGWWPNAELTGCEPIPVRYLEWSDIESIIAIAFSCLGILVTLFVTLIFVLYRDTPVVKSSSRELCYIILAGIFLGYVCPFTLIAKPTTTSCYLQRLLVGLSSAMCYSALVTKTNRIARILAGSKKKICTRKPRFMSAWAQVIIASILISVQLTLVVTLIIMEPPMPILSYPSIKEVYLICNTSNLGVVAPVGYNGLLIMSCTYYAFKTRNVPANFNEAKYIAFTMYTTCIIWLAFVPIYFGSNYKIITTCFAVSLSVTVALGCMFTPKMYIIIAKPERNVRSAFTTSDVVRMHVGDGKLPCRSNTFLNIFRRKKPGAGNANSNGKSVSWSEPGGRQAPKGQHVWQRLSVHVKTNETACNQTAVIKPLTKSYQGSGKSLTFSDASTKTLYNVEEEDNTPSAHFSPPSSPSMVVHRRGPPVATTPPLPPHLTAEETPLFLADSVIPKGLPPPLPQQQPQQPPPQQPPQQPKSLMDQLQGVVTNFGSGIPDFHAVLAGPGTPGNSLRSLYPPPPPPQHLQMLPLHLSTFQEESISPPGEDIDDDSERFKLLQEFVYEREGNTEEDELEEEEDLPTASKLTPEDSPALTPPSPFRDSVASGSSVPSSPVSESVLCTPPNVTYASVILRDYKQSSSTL

Structure (SMILES)	AC50 [1]	AC50 [2]
COP(=O)(OC)OC(Br)C(Cl)(Cl)Br (stereo not drawn)	5.79 µM (active)	
N#CSCSC#N	9.77 µM (active)	
CC[C@H](C)[C@H]1O[C@]2(C=C[C@@H]1C)C[C@@H]1C[C@@H](C/C=C(\C)[C@@H](O[C@H]3C[C@H](OC)[C@@H](O[C@H]4C[C@H](OC)[C@@H](NC)[C@H](C)O4)[C@H](C)O3)[C@@H](C)/C=C/C=C3\CO[C@@H]4[C@H](O)C(C)=C[C@@H](C(=O)O1)[C@]34O)O2		12.7 µM (active)
